Source: PubChem BioAssay (NCI)
About 79,000 compounds went through this panel and 15% of them were active in at least one assay; those are over-represented in the sample as a whole. Unmarked numbers belong to inactive results. The source made the active and inactive calls. Rule as the data show it: active = growth inhibition above about 70%; inactive = the rest.

What was measured:
[1] = NCI Yeast Anticancer Drug Screen. Data for the rad50 strain (AID 155);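 also: 0% = growth of vehicle-only cultures of the same strain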; details: S. cerevisiae rad50 strain growth inhibition, stronger effect = higher value
How it was run: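 Readout: growth inhibition relative to vehicle-treated cultures. Compound exposure was carried out in a genetically defined yeast strain deficient in DNA damage repair.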

[2] = NCI Yeast Anticancer Drug Screen. Data for the mec2-1 strain (AID 157); details: S. cerevisiae mec2-1 strain, stronger effect = higher value
How it was run: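 Using mec2-1 yeast: add compound, measure growth, express inhibition versus vehicle-treated cultures.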

[3] = NCI Yeast Anticancer Drug Screen. Data for the sgs1 mgt1 strain (AID 161);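 also: 0% = growth of cultures given vehicle only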; details: S. cerevisiae sgs1 mgt1 strain, stronger effect = higher value
How it was run: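 Compounds are added to genetically altered yeast, and growth is compared with cultures given vehicle alone to give percent inhibition.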

[4] = NCI Yeast Anticancer Drug Screen. Data for the cln2 rad14 strain (AID 165);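 also: 0% = growth equal to vehicle treated cultures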; details: S. cerevisiae cln2 rad14 strain, stronger effect = higher value
How it was run: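 Yeast strain cln2 rad14, bearing defects in cell cycle control and DNA repair, serves as the test system; values reflect growth inhibition compared with vehicle.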

[5] = NCI Yeast Anticancer Drug Screen. Data for the bub3 strain (AID 167); details: S. cerevisiae bub3 mutant strain, stronger effect = higher value
How it was run: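 Readout: yeast growth inhibition, expressed relative to vehicle-only wells. The test organism is a mutant strain from a panel with lesions in DNA repair or checkpoint genes.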

[6] = NCI Yeast Anticancer Drug Screen. Data for the mlh1 rad18 strain (AID 175); details: S. cerevisiae mlh1 rad18 strain growth inhibition, stronger effect = higher value
How it was run: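 Steps: expose repair-defective yeast to compound; measure growth; express inhibition against vehicle-treated controls.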

[7] = at 5.0 µM (retest, dose inferred, filed as 0.5)
[8] = at 50.0 µM (retest, dose inferred, filed as 5.0)

SMILES | growth inhibition [1, 7] | growth inhibition [1, 8] | growth inhibition ([1]; at 50.0 µM) | growth inhibition [2, 7] | growth inhibition [2, 8] | growth inhibition ([2]; at 50.0 µM) | growth inhibition [3, 7] | growth inhibition [3, 8] | growth inhibition ([3]; at 50.0 µM) | growth inhibition [4, 7] | growth inhibition [4, 8] | growth inhibition ([4]; at 50.0 µM) | growth inhibition [5, 7] | growth inhibition [5, 8] | growth inhibition ([5]; at 50.0 µM) | growth inhibition [6, 7] | growth inhibition [6, 8] | growth inhibition ([6]; at 50.0 µM)
O=C1NC(c2cccc3ccccc23)Nc2ccc(Cl)cc21 (stereo not given) | 18% | 95% (active) | 74% (active) | 10% | 96% (active) | 84.8% (active) | 5% | 97% (active) | 83% (active) | 12% | 85% (active) | 56.3% | 1% | 96% (active) | 80.6% (active) | 20% | 94% (active) | 77.2% (active)
Cc1cc(C(C)(CC(C)C)c2ccc(O)c(C)c2)ccc1O | 99% (active) | 99% (active) | 91.1% (active) | 98% (active) | 99% (active) | 93% (active) | 97% (active) | 98% (active) | 93.2% (active) | 68% | 98% (active) | 92.5% (active) | 98% (active) | 97% (active) | 91.4% (active) | 100% (active) | 100% (active) | 91.3% (active)
O=C(O)CC1(C(=O)O)CCCCC1 | -9% | 15% | -16.4% | -4% | -1% | -16.6% | -5% | -13% | -21.6% | 6% | 0% | 18.4% | -13% | -14% | -6.9% | 11% | 17% | 2.7%
Cc1cc(C)c(C(=O)/C=C/C(=O)c2ccccc2)c(C)c1 | 86% (active) | 95% (active) | 62.4% | 89% (active) | 96% (active) | 78.1% (active) | 85% (active) | 96% (active) | 90.6% (active) | 51% | 95% (active) | 47.2% | 89% (active) | 96% (active) | 96% (active) | 93% (active) | 96% (active) | 92.7% (active)
COCCCNC(=S)N/N=C/c1cc(Cl)cc(Cl)c1O | 21% | 75% (active) | 92.5% (active) | 15% | 81% (active) | 89.3% (active) | 27% | 94% (active) | 93.6% (active) | 10% | 77% (active) | 48.7% | 4% | 83% (active) | 80.7% (active) | 13% | 93% (active) | 85.2% (active)
